TRPM1 prom inh – inhibitors of MITF-driven TRPM1 promoter in melanoma cells; SK-MEL-5 TRPM1 promoter luciferase, 24 h; inhibition, % at 12.5 µM; actives 0.83% (n = 330,000); AID 488899;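 active means mean inhibition across replicates of 60% or more, whatever share of single replicates reaches that level; inconclusive means some that reach 60%, reason not given; inactive means mean inhibition across replicates below 60%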
Statin myotox sup – protects C2C12 myotubes from simvastatin toxicity; actives 0.78% (n = 330,000); rescue of ATP level, % at 7.49 µM; ATP luminescence, 48 h; scaled: DMSO 0, geranylgeraniol control 100;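 active means mean ATP rescue above about 67%, or every replicate alone reaching that limit, limit read from the data, passing the limit was not always enough; inconclusive means no clear call, values can overlap the other calls; inactive means mean under the limit and some replicate under it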;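 further: myotubes were challenged with 10 µM simvastatin during compound exposure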
esBAF inh – inhibitors of esBAF chromatin remodeling in mouse ES cells. Bmi1-luciferase knock-in reporter, 24 h; 100% = twice the neutral-well signal. reporter increase, % at 12.5 µM. actives 2% (n = 350,000); in the data active means activation above about 40%; inconclusive means no clear call, values can overlap the other calls;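 further: a rise in the Bmi1 reporter signal indicates esBAF inhibition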
LMP1 NFkB inh – Epstein-Barr LMP1 NF-kappaB reporter inhibition; LMP1-induced NF-kappaB luciferase reporter cells, luminescence; inhibition, % at 12.5 µM; actives 0.69% (n = 350,000); in the data active means inhibition above about 41%; inconclusive means no clear call, values can overlap the other calls
Wnt act – activators of Wnt/beta-catenin signaling. actives 1.2% (n = 300,000). activation, % at 9.35 µM. Wnt/beta-catenin reporter cell assay, activator, plate reader; in the data active means activation above about 30%, passing the limit was not always enough; inconclusive means no clear call, values can overlap the other calls
MITF TRPM1 HTS – activators of MITF-driven TRPM1 promoter activity in SK-MEL-5 cells. SK-MEL-5 TRPM1-promoter luciferase, 24 h; % of positive control, neutral wells = 0. activation, % at 12.5 µM. actives 0.75% (n = 300,000);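 active means mean activation of at least 80% with every replicate also reaching 80%; inconclusive means mean reaches 80% but some replicate falls short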
Hits are given with their value; 0 = inactive; ? = inconclusive; - = no result shown. Only some compounds are listed: those with a hit (about 4% of all), similar ones and a draw of the others.

SMILES	TRPM1 prom inh	Statin myotox sup	esBAF inh	LMP1 NFkB inh	Wnt act	MITF TRPM1 HTS
Cc1ccc(C(=O)N/C(=C\c2ccc(-c3cccc([N+](=O)[O-])c3)o2)C(=O)NCCCN(C)C)cc1	0	0	0	0	0	-
CCCCc1nnc(NC(=O)c2oc3ccccc3c2C)s1	0	0	63	0	0	0
O=C(CSc1cccc[n+]1[O-])Nc1ccc2c(c1)OCCO2	0	-	-	0	0	0
CCC(=O)Nc1ccc(NC(=O)C23CC4CC(CC(C4)C2)C3)cn1	0	0	0	0	-	0
O=C(Nc1ccc2c(c1)OCCO2)c1cnn(-c2ccccc2)n1	0	0	0	0	0	90
COc1ccc(CCN(C)C(=O)CCCN2C(=O)c3cccc4cccc(c34)C2=O)cc1OC	0	-	-	0	0	0
COc1cccc(N(C(=O)Cc2cccs2)C(C(=O)NC2CCCC2)c2ccncc2)c1 (stereo not given)	0	0	51.6	0	0	0
CCCc1nc2oc3ccccc3c(=O)c2c(=O)n1-c1ccccc1	-	-	-	-	0	-
CN(C)CCNC(=O)c1cc2c(s1)-c1ccc(Cl)cc1SC2	100	0	0	0	0	0
CC[C@H](C)Cc1cn([C@@H](CCCCNC(=O)OC(C)(C)C)C(=O)NCCCCCCCCCCC(=O)N2CCN(C(=O)OC(C)(C)C)CC2)nn1	68	0	0	0	0	0
O=c1c2ccccc2nc(-c2ccco2)n1-c1nc2ccccc2s1	0	-	-	0	0	0
O=C(Nc1ccc2nsnc2c1)C1CC1	0	0	0	0	-	0
O=C1c2ccncc2C(=O)N1CNc1ccc(Cl)cc1	0	-	-	0	60	0
Cn1nc(-c2ccc(N3CCOCC3)c(NS(=O)(=O)c3ccccc3)c2)c2ccccc2c1=O	0	0	0	61	0	0
O=[N+]([O-])c1ncccc1OCc1ccc(Cl)c(Cl)c1	0	0	67	0	0	0
COc1ccc2oc(C(=O)NC3CCCCC3)c(C)c2c1	0	0	?	0	0	112.3
CN(C)c1ccc(/C=C/c2c([N+](=O)[O-])c(=O)n(C)c(=O)n2C)cc1	0	0	0	0	0	0
O=C(O)c1ccc(/C=N/NC(=O)c2ccc3c(c2)OCCO3)cc1	0	0	0	0	0	0
COC(=O)c1c(C)noc1-c1cc(C)on1	0	102	0	0	-	0
Cc1ccc(NC(=O)C2CC(=O)N(c3ccc4c(c3)OCCO4)C2)nc1 (stereo not given)	0	0	-	0	0	0
Clc1ccc(COn2nnc3ccccc32)c(Cl)c1	0	-	?	0	0	99.4
CCOC(=O)C(C)n1nc(/C=C/c2ccc(OC)cc2)ccc1=O (stereo not given)	0	-	-	0	0	0
O=C(Nc1ccc(NC(=O)C2CCCCC2)cn1)c1ccco1	0	0	0	0	-	0
S=C(Nc1ccc(Cl)cc1)c1nc2ccccc2s1	0	0	0	0	-	0
O=C(Nc1ccc2nsnc2c1)NC1CCCCC1	0	0	60.1	0	-	0
SMILES	TRPM1 prom inh	Statin myotox sup	esBAF inh	LMP1 NFkB inh	Wnt act	MITF TRPM1 HTS
Cc1ccc2c(C(=O)CCl)c(C)[nH]c2c1	69	0	0	0	0	0
CCN(CC)c1ccc2cc(-c3nc4ccccc4n3C)c(=O)oc2c1	0	0	0	0	-	0
C[C@H](CO)N1C[C@H](C)[C@@H](CN(C)Cc2ccc(C(=O)Nc3ccccc3N)cc2)Oc2ccc(NC(=O)Nc3ccc(C(F)(F)F)cc3)cc2C1=O	-	82	0	-	-	-
CCOC(=O)c1[nH]c2ccc(OC)cc2c1NC(=O)CCN1CCCC(C)C1 (stereo not given)	0	145	0	0	-	0
COc1ccc(-c2nc3ccccn3c2NCc2ccc3c(c2)OCO3)cc1	0	0	0	0	-	0
Cc1ccc(S(=O)(=O)Nc2ccc3c(c2)C(=O)N([C@H](C)CO)C[C@H](C)[C@H](CN(C)C(=O)Nc2ccc(C(F)(F)F)cc2)OCCCC[C@H](C)O3)cc1	-	-	0	-	-	-
O=C(O)c1ccc(N/N=C/c2ccc(-c3ccc(Br)cc3)o2)cc1	0	72	0	0	0	0
CCCCN1CCc2c1nc1ccc(Br)cc1c2N	66.2	0	0	0	0	0
O=C(CSc1ccccc1F)Nc1ccc2c(c1)OCO2	0	0	0	0	0	99
Cc1ccc2nc(NCCc3ccc(Cl)cc3)c3nncn3c2c1	0	0	0	0	0	0
CC1C=CCC2C(=O)N(c3ccc(OC(=O)c4ccco4)cc3)C(=O)C12 (stereo not given)	0	0	0	0	0	0
COc1ccc(N(C(=O)Cc2cccs2)C(C(=O)NC2CCCC2)c2ccncc2)cc1 (stereo not given)	0	0	0	0	0	0
COc1ccc(-n2c(SCC(=O)N3CCCCC3)nc3ccccc3c2=O)cc1	0	0	0	0	0	0
C/C(CC(=O)Nc1ccc2c(c1)OCCO2)=N\NC(=O)c1ccccn1	0	0	52	0	0	0
C[C@@H]1CN([C@H](C)CO)S(=O)(=O)c2ccc(C#CCC3CCCC3)cc2O[C@@H]1CN(C)C(=O)CN(C)C	-	0	0	-	-	-
CCOC(=O)C(C)Sc1nc2c(c(=O)[nH]c(=O)n2C)n1Cc1ccc(Cl)cc1 (stereo not given)	-	0	0	0	0	-
N#C/C(=C\C=C\c1ccccc1[N+](=O)[O-])C(=O)NC1CCCCC1	72.3	0	0	0	-	0
Cc1cc(C(=O)N/N=C/c2sc(N3CCOCC3)nc2-c2ccccc2)c(C)o1	0	0	0	41.5	0	0
CC(=O)Nc1ccc(CN2CCN(CC=C(C)C)C(CCO)C2)cc1 (stereo not given)	0	0	0	0	0	0
CC(=O)Nc1ccc2nc(NC(=O)COc3ccccc3Cl)sc2c1	0	0	60	0	0	89
CCCCN(C(=O)c1cc(-c2ccc(F)cc2)nc2ccccc12)c1c(N)n(CCCC)c(=O)[nH]c1=O	69	0	0	0	0	0
Cc1ccc(CN2C(=O)CSC2c2cccnc2)cc1 (stereo not given)	0	0	0	0	0	0
c1ccn2cc(-c3ccc4c(c3)OCCO4)nc2c1	0	-	-	57	0	0
Cc1cn2c(N)c(/C=C3\C=Nc4ccccc43)c(=O)nc2s1	0	-	-	0	39	-
Cc1cc(NC(=O)COc2cccc(C)c2C)no1	0	0	0	0	0	0

From PubChem
